Out of some 340,000 compounds screened, about 330 (0.097%) were called active. This is one part of a sample in which actives are shown more often than they occur.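 How the source made its calls: active means mean replicate inhibition of at least 30% and at least 1% of replicates passing that level; inconclusive means only one of the two criteria is met; inactive means neither criterion is met.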
System: Voltage-dependent L-type calcium channel subunit alpha-1D (CaV1.3) ICDI/IQ interaction
Assay: Disruptors of the CACNA1D IQ motif to Ca2+-dependent inactivation inhibitor domain association, primary screening, Förster resonance energy transfer in intact living cells, one concentration (AID 743397);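 further: 0% = median of the neutral control wells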
Settings: HEK cells, CFP/YFP FRET ICDI-IQ, plate reader, 10 min; at 12.3 µM; stronger effect = higher value; percent FRET-ratio fall versus neutral wells

| Structure (SMILES) | inhibition |
| --- | --- |
| COc1ccc(-c2cc(NC=O)c3ncc(-c4cc(OC)c(OC)c(OC)c4)n3c2)c(OC)c1 | -3.57% (inactive) |
| CCCCc1c(-c2ccc(Cl)cc2)ncn1CCc1ccccc1OC | -10.1% (inactive) |
| Cc1nc2ccccc2c2oc(C(=O)NCCCN3CCC(C)CC3)cc12 | 61.5% (active) |
| O=[N+]([O-])c1cccc(Nc2c3ccccc3nc3ccccc23)c1 | 87.1% (active) |
| COc1ccccc1CCn1cnc(-c2ccccc2)c1C(C)C | -7.51% (inactive) |
| CN1C(=O)C(Br)(Br)CC1c1cccnc1 (stereo not drawn) | -4.22% (inactive) |
| COc1ccc(C2CC(c3cccs3)=NN2c2nc(C)c(C(C)=O)s2)cc1OC (stereo not drawn) | 168% (active) |
| Cc1cc(OC(=O)NCCc2ccc(F)cc2)ccc1F | -6.4% (inactive) |
| O=C(Nc1c(Cl)c(C2CC2)nn1-c1ccccc1)C(Cl)(Cl)Cl | -4.55% (inactive) |
| COC(=O)[C@H](CC(C)C)NS(=O)(=O)c1c(F)cccc1F | -4.96% (inactive) |
| CN1CCCc2nc(-c3ccccc3)ccc21 | -4.26% (inactive) |
| Brc1ccc(COCCc2cn(Cc3ccccc3)c3ccccc23)cc1 | -2.59% (inactive) |
| Oc1cccc2cc(-c3ccncc3)cnc12 | -5% (inactive) |
| COCCNC(=S)N(C)[C@H]1C[C@H]2c3[nH]c4ccccc4c3CCN2C[C@H]1[C@H](C)O | -5.06% (inactive) |
| COC(=O)[C@]12C[C@H](CC(=O)NCc3cccc(C(F)(F)F)c3)C(=O)N(Cc3ccc4c(c3)OCO4)C1=C[C@H](COCc1ccccc1)O[C@@H]2C | -9.09% (inactive) |
| COC(=O)C1=C(C)N(Cc2cccc(C(F)(F)F)c2)C(=NCc2ccccc2)NC1c1ccccc1C(F)(F)F (stereo not drawn) | -1.85% (inactive) |
| CCCCCCCCCOC1OC(CO)C(O)C(O)C1NC(C)=O (stereo not drawn) | -5.79% (inactive) |
| O=S1(=O)c2c(cccc2N2CCCCC2)O[C@H](COCc2ccccc2)CN1C1CC1 | -6.9% (inactive) |
| CC(=O)C1=C(C)N(Cc2ccc(Cl)cc2)C(=S)NC1c1ccc(F)cc1 (stereo not drawn) | -2.53% (inactive) |
| COC(=O)c1c(-c2ccc(OC)cc2)c2c(c3c4cc(OC)ccc4n(S(=O)(=O)c4ccc(F)cc4)c13)C(=O)N(C)C2 | -5.34% (inactive) |
| Cc1ccccc1C(=O)N[C@H](C(=O)N1CCC[C@H]1C(=O)NCc1ccccc1)C(C)C | -3.3% (inactive) |
| COC(=O)c1ccc(CN2C(=O)[C@]3(OCCC=C[C@H]3C)c3c(Br)cccc32)cc1 | -5.34% (inactive) |
| CN(C)CCOCCOc1ccc(Cl)c2ccccc12 | 62.4% (active) |
